Only some compounds are listed: those with a hit (about 3.5% of all), similar ones and a draw of the others.
FBW7 activator – FBW7 E3 ligase activators, primary screen, biochemical, AlphaScreen, human; AlphaScreen FBW7–phospho-cyclin E peptide binding, activator screen; normalized activity (activation), % at 26.1 µM; F-box/WD repeat-containing protein 7 (Homo sapiens), Q969H0; 650,000 compounds, 0.13% hits; in the data active = normalized activity above about 1.9%;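 note: purified mutant Fbw7 with reduced substrate affinity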
TEAD-YAP inh – TEAD-YAP interaction inhibition, primary screen, TEAD-YAP interaction inhibitor project, luminescence, HEK-TIYL cells. TEAD-Gal4/YAP UAS-luciferase luminescence. inhibition, % at 9.12 µM. 640,000 compounds, 1.4% hits; in the data active = inhibition above about 32%
MITF primary – MITF inhibitors, primary screen, biochemical, AlphaScreen, human; Microphthalmia-associated transcription factor (Homo sapiens), O75030; AlphaScreen MITF homodimerization, bead proximity signal; inhibition, % at 2.6 µM; 650,000 compounds, 0.91% hits; in the data active = inhibition above about 50%
Target sequence (O75030 whole entry, looked up): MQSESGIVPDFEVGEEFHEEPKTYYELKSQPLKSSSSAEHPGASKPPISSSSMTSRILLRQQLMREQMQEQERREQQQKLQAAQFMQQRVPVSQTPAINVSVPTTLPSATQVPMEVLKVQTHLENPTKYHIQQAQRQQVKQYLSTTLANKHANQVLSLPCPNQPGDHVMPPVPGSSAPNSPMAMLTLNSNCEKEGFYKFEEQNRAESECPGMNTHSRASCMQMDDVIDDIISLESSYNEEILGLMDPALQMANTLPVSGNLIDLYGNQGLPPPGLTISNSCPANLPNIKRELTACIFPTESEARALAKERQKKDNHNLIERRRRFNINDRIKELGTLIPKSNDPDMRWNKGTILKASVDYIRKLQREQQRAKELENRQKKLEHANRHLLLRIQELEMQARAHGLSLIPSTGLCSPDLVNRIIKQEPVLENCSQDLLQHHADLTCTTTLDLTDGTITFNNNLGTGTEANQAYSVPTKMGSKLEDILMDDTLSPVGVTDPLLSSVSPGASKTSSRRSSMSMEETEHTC
GPR151 activ – activators of human GPR151, primary screen, cell-based, PathHunter beta-arrestin, luminescence; PathHunter beta-arrestin GPR151 cells; AID 1508602, 2020; activation, % at 11.2 µM; 650,000 compounds, 1% hits; in the data active = activation above about 4.9%
GPR151 confirm – GPR151 activators, triplicate retest, confirmation, cell-based, PathHunter beta-arrestin, luminescence | GPR151 PathHunter beta-arrestin cells, 90 min; % of EA-reagent control over plate median | 6,700 tested, under 10 active | shares compounds with GPR151 activ | activation, % at 11.2 µM;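 active = mean percent activation across replicates above the confirmation screen cutoff of 4.91%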
GPR119 counter – GPR119 activators in beta-arrestin cells, counter-screen for GPR151 activator project, cell-based, PathHunter beta-arrestin, luminescence, triplicate; shares compounds with GPR151 activ; activation, % at 11.2 µM; 6,700 compounds, 0.3% hits; 90 min; 0 = compound-well median, 100 = enzyme-acceptor control; AID 1508611, 2020;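 active = mean percent activation in the counterscreen above 29.09%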;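 note: counterscreen on off-target GPR119 to flag nonselective hits from the GPR151 activator screen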
Numbers stand for hits.

How did CC(C)c1ccc(S(=O)(=O)Nc2sccc2C(N)=O)cc1 do in these assays?
FBW7 activator: inactive; TEAD-YAP inh: inactive; MITF primary: inactive; GPR151 activ: inactive

Results for Cc1ncc2c(c1CNC(=O)c1ccco1)CCN(C(=O)c1cn3ccccc3n1)C2 ?
FBW7 activator: inactive; TEAD-YAP inh: inactive; MITF primary: inactive; GPR151 activ: inactive

How did COc1cccc(C2C(C#N)=C(N)Oc3n[nH]c(-c4cccc([N+](=O)[O-])c4)c32)c1OC (centres undefined) do in these assays?
FBW7 activator: inactive; TEAD-YAP inh: inactive; MITF primary: inactive; GPR151 activ: inactive

What do the screens show for `CCOC(=O)CSc1nnc(CSc2ncccn2)n1-c1ccccc1`?
FBW7 activator: inactive; TEAD-YAP inh: inactive; MITF primary: inactive; GPR151 activ: 11; GPR151 confirm: inactive; GPR119 counter: inactive

How did COc1cccc(-c2nc(SCC(=O)O)c3c(=O)n(C)c(=O)n(C)c3n2)c1 do in these assays?
FBW7 activator: inactive; TEAD-YAP inh: inactive; MITF primary: inactive; GPR151 activ: 11.6; GPR151 confirm: inactive; GPR119 counter: inactive

Results for N#CCCn1cc(C=O)c(-c2ccc(-c3ccccc3)cc2)n1 ?
FBW7 activator: inactive; TEAD-YAP inh: inactive; MITF primary: inactive; GPR151 activ: 5.5; GPR151 confirm: inactive; GPR119 counter: inactive

Results for CC(c1ccccc1)N1C(=O)CC(Nc2ccc(N3CCOCC3)cc2)C1=O (centres undefined) ?
FBW7 activator: inactive; TEAD-YAP inh: inactive; MITF primary: inactive; GPR151 activ: 7.2; GPR151 confirm: inactive; GPR119 counter: inactive

What do the screens show for `CCOC(=O)c1c(NC(=O)Cc2ccccc2)sc(C(=O)Nc2ccccc2F)c1C`?
FBW7 activator: inactive; TEAD-YAP inh: inactive; MITF primary: inactive; GPR151 activ: inactive

What do the screens show for `CCN(c1ccccc1C)S(=O)(=O)c1nnc(NC(=O)c2ccc(F)cc2)s1`?
FBW7 activator: inactive; TEAD-YAP inh: inactive; MITF primary: inactive; GPR151 activ: 10; GPR151 confirm: inactive; GPR119 counter: inactive

Results for Cc1sc2nc(C(C)Cl)[nH]c(=O)c2c1C (centres undefined) ?
FBW7 activator: inactive; TEAD-YAP inh: inactive; MITF primary: inactive; GPR151 activ: inactive

What do the screens show for `COc1cc(CN2CCc3nnc(CCc4ccccc4)n3CC2)cc(OC)c1OC`?
FBW7 activator: inactive; TEAD-YAP inh: inactive; MITF primary: inactive; GPR151 activ: 7.1; GPR151 confirm: inactive; GPR119 counter: inactive

What do the screens show for `Cc1cccc(OCC(=O)Nc2ccc(S(=O)(=O)N(C)Cc3ccccc3)cc2)c1`?
FBW7 activator: inactive; TEAD-YAP inh: inactive; MITF primary: inactive; GPR151 activ: 5.6; GPR151 confirm: inactive; GPR119 counter: inactive

What do the screens show for `COc1ccc(C)cc1NS(=O)(=O)c1ccc(SC)cc1`?
FBW7 activator: inactive; TEAD-YAP inh: inactive; MITF primary: inactive; GPR151 activ: inactive

Results for COc1ccc(-c2ncc(C(=O)NCCN(C(C)C)C(C)C)s2)cn1 ?
FBW7 activator: inactive; TEAD-YAP inh: inactive; MITF primary: inactive; GPR151 activ: inactive

Results for Cc1ccc(S(=O)(=O)Nc2cc(Cl)c(O)c3ncccc23)cc1 ?
FBW7 activator: inactive; TEAD-YAP inh: inactive; MITF primary: inactive; GPR151 activ: inactive

What do the screens show for `COc1ccc(Cn2nnnc2CN(CCCO)Cc2cc3cc(C)ccc3[nH]c2=O)cc1`?
FBW7 activator: inactive; TEAD-YAP inh: inactive; MITF primary: inactive; GPR151 activ: 6.7; GPR151 confirm: inactive; GPR119 counter: inactive

What do the screens show for `CC(NC(=O)Cc1ccc(F)cc1)c1ccccc1` (centres undefined)?
FBW7 activator: inactive; TEAD-YAP inh: inactive; MITF primary: inactive; GPR151 activ: inactive

What do the screens show for `COc1ccc(NC(=S)NN2CCOCC2)cc1OC`?
FBW7 activator: inactive; TEAD-YAP inh: inactive; MITF primary: inactive; GPR151 activ: 13.9; GPR151 confirm: inactive; GPR119 counter: inactive

What do the screens show for `Cc1ccc2nsnc2c1S(=O)(=O)Nc1ccc(Cl)c(Cl)c1`?
FBW7 activator: inactive; TEAD-YAP inh: inactive; MITF primary: inactive; GPR151 activ: inactive
